# High-throughput results as filed in PubChem BioAssay.
# Ecoli rRNA inh – reduced GFP signal of wild-type E. coli, primary screen, bacterial rRNA inhibitor project, GFP/RFP fluorescence, OD600, single point | E. coli WT GFP vs humanized-ribosome RFP mutants, 24 h; hits give low values; DMSO median 0, no signal -100 | GFP signal change (wild-type ribosome), % (no concentration beside the values) | hit rate 1.6% among 350,000 | AID 720706, 2013;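 active = significant combined selectivity score with lowered wild-type GFP, culture density cut under 30%, mutant RFP and density less affected; inactive = any of these conditions unmet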
# ARNT-TACC3 inh – disruptors of ARNT/TACC3 protein interaction, primary screen, biochemical, AlphaScreen, single concentration; Transforming acidic coiled-coil-containing protein 3 (Homo sapiens), Q9Y6A5; AlphaScreen His-ARNT PAS-B/GST-TACC3 binding, luminescence; TACC3 fragment carries E629A point mutation; inhibition, % at 9.99 µM; hit rate 0.66% among 390,000;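 active = mean inhibition of replicates at least 50% and at least half of replicates each reaching 50%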;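 note: 0% = complete ARNT plus TACC3 wells and 100% = ARNT alone without TACC3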
# PvdQ inh – P. aeruginosa PvdQ acylase inhibitors, primary screen, biochemical, fluorescence, plate reader and imaging, single point | PvdQ acylase [Pseudomonas aeruginosa LESB58] | purified PvdQ acylase | inhibition, % at 10 µM | hit rate 0.063% among 340,000; in the data active = inhibition above about 30%, passing the limit was not always enough;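 note: 0% = vehicle neutral wells and 100% = reference inhibitor wells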
# CFTR F508del cor – F508del CFTR correction, initial screen, CFBE line, single point | CFBE cells, YFP halide quenching; stimulated with forskolin plus potentiator P3; % fluorescence drop versus neutral controls | activity (quench increase), % at 7.58 µM | hit rate 0.36% among 350,000;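 active = mean added fluorescence quench of at least 8% versus neutral control, with both replicates also reaching 8%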;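 note: cells transiently co-express mutant CFTR-F508del with the halide-sensitive YFP; corrector assay measuring rescue of mutant channel to the surface after 24 h compound exposure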
# ERAP1 inh – human ERAP1 aminopeptidase inhibitors, primary screen, biochemical, single point, plate reader; Endoplasmic reticulum aminopeptidase 1 (Homo sapiens), Q9NZ08; recombinant ERAP1, Leu-AMC fluorescence, 60 min; inhibition, % at 10.7 µM; hit rate 0.15% among 340,000; AID 652197, 2013;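 active = mean replicate inhibition of at least 30%, or all replicates individually reaching that 30% level; inactive = mean below 30% and not every replicate reaching it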;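 note: 0% = neutral control wells and 100% = L-leucinethiol positive control wells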
# Target sequence (Q9NZ08 whole entry, looked up): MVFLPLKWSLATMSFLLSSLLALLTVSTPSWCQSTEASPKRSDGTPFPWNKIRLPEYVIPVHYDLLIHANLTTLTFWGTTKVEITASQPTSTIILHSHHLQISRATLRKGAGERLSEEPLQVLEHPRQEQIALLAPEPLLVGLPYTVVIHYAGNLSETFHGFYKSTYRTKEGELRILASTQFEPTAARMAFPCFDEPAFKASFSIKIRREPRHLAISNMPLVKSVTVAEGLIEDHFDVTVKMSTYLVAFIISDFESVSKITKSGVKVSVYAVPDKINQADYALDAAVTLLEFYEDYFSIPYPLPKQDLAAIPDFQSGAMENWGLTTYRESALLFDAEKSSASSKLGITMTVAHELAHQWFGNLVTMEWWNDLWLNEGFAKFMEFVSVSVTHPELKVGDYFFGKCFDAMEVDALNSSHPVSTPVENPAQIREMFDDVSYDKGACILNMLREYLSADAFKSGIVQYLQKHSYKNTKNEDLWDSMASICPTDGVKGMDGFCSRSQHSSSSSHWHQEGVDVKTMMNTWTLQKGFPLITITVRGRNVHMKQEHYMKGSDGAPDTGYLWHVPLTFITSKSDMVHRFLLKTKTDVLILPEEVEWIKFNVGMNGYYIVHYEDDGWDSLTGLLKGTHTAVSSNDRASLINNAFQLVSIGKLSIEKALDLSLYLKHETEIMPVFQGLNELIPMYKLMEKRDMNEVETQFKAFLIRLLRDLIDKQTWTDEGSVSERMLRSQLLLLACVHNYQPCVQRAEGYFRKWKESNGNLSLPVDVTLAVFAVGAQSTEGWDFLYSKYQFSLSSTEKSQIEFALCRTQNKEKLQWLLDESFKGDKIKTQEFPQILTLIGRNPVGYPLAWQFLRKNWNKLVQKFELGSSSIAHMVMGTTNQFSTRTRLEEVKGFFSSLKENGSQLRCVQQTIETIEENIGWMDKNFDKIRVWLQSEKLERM
# Starred values were filed as active, the others as inactive; · = no result shown; + = active, no number; ! = not confirmed by another sample. A selection: hits, their analogues and other compounds. The true share with any hit is near 2.1%.
SMILES,Ecoli rRNA inh,ARNT-TACC3 inh,PvdQ inh,CFTR F508del cor,ERAP1 inh
O=C(C[C@H]1CC[C@H](NC(=O)c2ccccc2)[C@@H](CO)O1)Nc1ccc(-c2ccccc2)cc1,-3,-12,·,2,0
C[C@H](CO)N1C[C@H](C)[C@@H](CN(C)Cc2ccc(Oc3ccccc3)cc2)Oc2ccc(NC(=O)C3CC3)cc2CC1=O,-27,-1,·,-2,2
NCC[C@H]1CC[C@@H](NC(=O)c2ccccc2F)[C@@H](CO)O1,5,-1,·,-2,0
CC(C)CC#Cc1ccc2c(c1)O[C@H](CN(C)Cc1ccccn1)[C@H](C)CN([C@@H](C)CO)S2(=O)=O,-29,-3,·,·,-4
COc1cccc(N=Nc2ccc(O)c3ncccc23)c1,8,20,-3,0,0
COCC(=O)Nc1ccc2c(c1)C(=O)N(C)C[C@@H](OC)[C@H](C)CN(Cc1ccccc1)[C@@H](C)CO2,-5,15,·,-1,2
COc1cc([N+](=O)[O-])cc(/C=N/NC(=O)c2cncc(Br)c2)c1O,-14,69*,-4,0,·
CC(C)NC(=O)Nc1ccc2c(c1)CC(=O)N([C@@H](C)CO)C[C@@H](C)[C@@H](CN(C)Cc1ccc(Oc3ccccc3)cc1)O2,-3,+,·,-3,5
COc1ccc(S(=O)(=O)N(C)C[C@@H]2Oc3c(NS(=O)(=O)c4ccc(F)cc4)cccc3C(=O)N([C@@H](C)CO)C[C@@H]2C)cc1,-4,·,·,0,·
O/N=C1\CCCc2ccc3ccccc3c21,-38*,2,-1,1,2
O=S(=O)(Nc1ccc(-c2nc3cccnc3s2)cc1)c1cc(F)ccc1F,-20*,-4,5,-6,-8
Fc1ccc(-c2csc3ncnc(N4CCN(Cc5ccccc5)CC4)c23)cc1,-23*,1,-15,-3,-1
O=C1c2ccccc2C(=O)N1Cc1cnc(N2CCN(c3ccccc3)CC2)s1,-28*,-11,-2,11*,-2
O=C(c1cccnc1)N1CC(=O)N2[C@H](CO)[C@H](c3ccc(C#CCC4CCCC4)cc3)[C@H]2C1,4,·,·,4,0
O=C(Oc1cccc(OC(=O)c2ccco2)c1)c1ccco1,-23*,-6,-13,-3,-1
CSCC[C@H](NC(=O)N1CCn2c1nc1ccccc12)C(=O)N1CCCCC1,-17*,4,-6,0,-1
COc1ccccc1CCN=C(N)NS(=O)(=O)c1ccc(F)cc1,1,1,1,-4,0
Cc1ccc(NC(=O)C(=O)NCC2CCCN2S(=O)(=O)c2cccs2)cc1C (stereo not given),-24,3,-12,3,4
O=C(C1COc2ccccc2O1)N1CCCC1 (stereo not given),·,-6,-16,·,·
O=C(C[C@@H]1CC[C@@H]2NC[C@@H](O)COC[C@H]2O1)NCCc1ccccc1,4,4,·,-2,-2
[O-][n+]1ccccc1C(O)CSc1ccccc1 (stereo not given),4,·,·,-3,-2
CC(C)n1c(O)c(N=Nc2ccc(Cl)c(C(=O)O)c2)c2ccccc21,-18*,4,-8,0,20
O=S(=O)(/N=C(/Nc1ccc(Cl)c(S(=O)(=O)Nc2ccccc2Cl)c1)c1ccc(F)cc1)c1ccccc1,-28*!,10,-5,2,1
O=C1c2ccccc2C(c2nnnn2Cc2ccccc2)N1CCc1ccccc1F (stereo not given),-21*,·,·,0,·
Cc1nc2ccccc2c(=O)n1/N=C/c1ccccc1O,2,1,-9,6,-4
SMILES,Ecoli rRNA inh,ARNT-TACC3 inh,PvdQ inh,CFTR F508del cor,ERAP1 inh
CCn1c2ccccc2c2cc(NC(=O)c3ccco3)ccc21,-35*,7,-3,3,-2
Cc1c(Cc2c(C)n(C)n(-c3ccccc3)c2=O)c(=O)n(-c2ccccc2)n1C,·,11,4,·,·
COc1cc(OC)cc(C(=O)NC(=S)NNC(=O)c2cnccn2)c1,-6,66*,-11,7,2
COc1ccc(OC)c(-c2cnc(OC(C)(C)C)nc2OC(C)(C)C)c1,4,·,-2,14*,0
CC[C@@H](NC(=O)[C@@H](Cc1ccccc1)NC(=O)CC[C@H]1O[C@@H](n2ccc(=O)[nH]c2=O)[C@H](O)[C@@H]1O)c1ccccc1,-8.9*,·,·,1,-3
COc1ccc(OCc2cc(C(=O)N3CCN(C4CCCC4)CC3)no2)c(Cl)c1,-29*,-1,-2,1,0
COc1cccc(NC(=O)CN2C(=O)NC3(CCCCCC3)C2=O)c1,4,12,3,8.8*,0
CCOc1ccc(Cl)cc1CSc1ncn[nH]1,-22*,-1,-11,·,0
COCCNC(=O)C1CCCN(C(=O)c2ccc3sccc3c2)CC1 (stereo not given),2,·,·,8.5*,4
COc1cccc(NC(=S)N(CCCN2CCC(C)CC2)Cc2cccs2)c1,9,2,0,2,-5
O=C(Oc1cccnc1)c1ccco1,·,-13,-16,·,·
N#Cc1ccccc1COC(=O)c1cccc(S(=O)(=O)N2CCCC2)c1,-29*,-7,-1,-1,0
Cc1ccc(NC(=O)c2ccc([N+](=O)[O-])o2)cc1S(=O)(=O)N1CCOCC1,-23*,·,-13,·,10
COCCNC(=O)c1cc2nc(-c3ccccc3)cc(C)n2n1,15,-3,34*,1,3
NC(=O)NC(c1ccc(Cl)cc1)c1ccccc1Cl (stereo not given),-35*,-6,-16,-5,2
CCCNC(=O)N1CC2(C1)CN(C(=O)CC)[C@H](CO)c1[nH]c3cc(OC)ccc3c12,4,·,·,1,1
O=[N+]([O-])c1ccc(O)c(C2=NNC(c3ccccc3F)C2)c1 (stereo not given),-54*,-4,11,3,3
CO[C@@H]1CN(C)C(=O)c2ccc(NC(C)=O)cc2OC[C@H](C)N(Cc2ccc(F)cc2)C[C@@H]1C,-1,2,·,2,1
Cc1cc(C)n(-c2nnc(C)c(=O)[nH]2)n1,0,60*,-6,·,7
CNC(=O)c1cc(C(=O)c2ccc(C(F)(F)F)cc2)c[nH]1,-3,-4,-12,1,1
CCCCCc1cc(=O)oc2c(C(CCN3CCCC(C)C3)c3ccc(OC)cc3)c(OC)cc(OC)c12 (stereo not given),-37*,14,-2,0,-2
CO[C@H]1CN(C)C(=O)c2cc(NS(=O)(=O)c3ccccc3)ccc2OC[C@@H](C)N(Cc2cccnc2)C[C@H]1C,0,0,·,-2,0
COc1cc(/C=C(\C#N)C(=O)N2CCc3ccccc32)ccc1O,-33*,0,-2,-1,2
Cc1ccc2c(c1)C(c1ccc(F)cc1)N(C(=O)c1ccccc1Br)CC(=O)N2 (stereo not given),-26*,4,-17,-2,0
